Experimental findings from PubChem BioAssay (NCATS) are described below.

Records with an inconclusive call do not appear. Calls of active or inactive are those of the source. Unless noted, calls come from the whole dose curve; as a rule, active = well fitted curve in the direction sought with a large enough effect; inconclusive = small, poorly fitted or top-dose-only effect, or another doubt; inactive = no such curve, though single readings can be large; an effect the other way counts as inactive or inconclusive.

Assay [1] is described as follows: qHTS Assay for Lipid Storage Modulators (AID 1519; calls by dose curve; note: potency is the fitted concentration of half-maximal effect; for activity change, negative = inhibition: % is set by controls: 0 for no effect and ±100 for the full control effect). The settings on record: Drosophila S3 cells, BODIPY lipid droplet/cell ratio, laser cytometry, cells loaded with oleic acid; for activity change, negative = inhibition: at 57.5 µM (top of the series). Summed up:
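Cells seeded at 5,000 per well were treated with compounds over a concentration series and loaded with oleic acid (400 uM, as added). Lipid droplet fluorescence (488 nm excitation, 500-530 nm channel) was read by laser-scanning cytometry and normalized to 20 uM Triacsin C.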
A general note: Quantitative high-throughput screening tests each substance at several concentrations.

Assay [2] concerns the target ATP-dependent 6-phosphofructokinase (Trypanosoma brucei brucei) (UniProt O15648). The assay can be described thus: qHTS Assay to Find Inhibitors of T. brucei phosphofructokinase: hit validation (AID 492961).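 Note: luminescence reports ADP formed as PFK phosphorylates fructose-6-phosphate with ATP; % is set by controls: 0 for no effect and ±100 for the full control effect.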 The conditions noted are these: T. brucei PFK, ADP-Glo luminescence; series mostly up to 24.3 µM. Summed up: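 Reaction: 0.1 M triethanolamine pH 8.0, 5 mM MgCl2, F6P 0.5 mM, ATP 0.1 mM, PFK 1.25 nM, 45 min RT. Read-out: ADP-Glo luminescence. Analysis: concentration-response fits, classed by r2 and efficacy.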

In assay [3] the target is Ubiquitin carboxyl-terminal hydrolase 1 (Homo sapiens) (UniProt O94782). In words: Inhibitors of USP1/UAF1: Pilot qHTS (AID 504865).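 Note: rhodamine fluorescence freed from ubiquitin-rhodamine substrate followed over time; top concentration of the series differs between compounds; % is set by controls: 0 for no effect and ±100 for the full control effect; nearly all actives have a fitted effect of over 35% in size.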 The conditions noted are these: purified USP1/UAF1, Ub-rhodamine cleavage fluorescence; series mostly up to 114 µM. Summed up: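 Kinetic fluorescence assay: 1nM USP1/UAF1, 15 min compound preincubation, then 150nM Ub-Rho; 480/540 nm.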
Assay [4] addresses Luciferin 4-monooxygenase (Photinus pyralis) (UniProt P08659). The assay can be described thus: Biochemical firefly luciferase enzyme assay for NPC (AID 624030).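 Note: purified P. pyralis luciferase at 10 nM with luciferin and ATP substrate; 0% = DMSO and -100% = full luciferase inhibition by PTC124 control; nearly all actives have a fitted effect of over 70% in size.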 The conditions noted are these: purified P. pyralis luciferase, luminescence, 5 min; series mostly up to 24.9 µM. Summed up: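 Counter-screen for direct inhibition of the luciferase enzyme by approved-drug library compounds, run at 10 nM enzyme in 50 mM Tris acetate (final). Luminescence was read within 5 min of enzyme-buffer addition and normalized to PTC124 versus DMSO (0%).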

Assay [5] is described as follows: qHTS profiling for inhibitors of Plasmodium falciparum proliferation (AID 504749).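 For activity, negative = inhibition: 0% = DMSO vehicle and full inhibition = artemisinin control.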 For all read-outs here: nearly all actives have a fitted effect of over 60% in size. Note: potency is the fitted concentration of half-maximal effect. The conditions noted are these: P. falciparum in erythrocytes, SYBR Green DNA, 72 h; for activity, negative = inhibition: at 28.7 µM (top of the series). Summed up: (§1)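 P. falciparum-infected erythrocytes (0.3% parasitemia, 2.5% hematocrit final) were exposed to compounds for 72 h at 37 C in 5% CO2, then lysed with SYBR Green buffer overnight at room temperature; parasite DNA fluorescence was normalized to artemisinin and DMSO controls.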

The test system of the next assay is 3D7. Described as above. The conditions noted are these: P. falciparum in erythrocytes, SYBR Green DNA, 72 h; series mostly up to 12.8 µM. Summed up: as §1
The next assay has as its system C2A. The description is as above. The settings on record: P. falciparum in erythrocytes, SYBR Green DNA, 72 h; series mostly up to 12.8 µM. Summed up: as §1
The test system of another assay is CP201. The assay is described as above. The settings on record: P. falciparum in erythrocytes, SYBR Green DNA, 72 h; series mostly up to 12.8 µM. Summed up:
as §1

A further assay has as its system CP211. The description is as above. The conditions noted are these: P. falciparum in erythrocytes, SYBR Green DNA, 72 h; series mostly up to 12.8 µM. Summed up: as §1
A further assay relates to CP237. The assay is described as above. The conditions noted are these: P. falciparum in erythrocytes, SYBR Green DNA, 72 h; series mostly up to 12.8 µM. Summed up:
as §1

A further assay concerns CP252. The assay is described as above. The settings on record: P. falciparum in erythrocytes, SYBR Green DNA, 72 h; series mostly up to 12.8 µM. Summed up: as §1
In the next assay the test system is CP262. The assay is described as above. The settings on record: P. falciparum in erythrocytes, SYBR Green DNA, 72 h; series mostly up to 12.8 µM. Summed up:
as §1

The test system of a further assay is CP268. The assay is described as above. The settings on record: P. falciparum in erythrocytes, SYBR Green DNA, 72 h; series mostly up to 12.8 µM. Summed up: as §1
Another assay concerns CP305. Described as above. The conditions noted are these: P. falciparum in erythrocytes, SYBR Green DNA, 72 h; series mostly up to 12.8 µM. Summed up:
as §1

The next assay has as its system CP315. The assay is described as above. The settings on record: P. falciparum in erythrocytes, SYBR Green DNA, 72 h; series mostly up to 12.8 µM. Summed up: as §1
A further assay concerns CP329. The assay is described as above. The conditions noted are these: P. falciparum in erythrocytes, SYBR Green DNA, 72 h; series mostly up to 12.8 µM. Summed up:
as §1

The test system of another assay is HB3. The assay is described as above. The settings on record: P. falciparum in erythrocytes, SYBR Green DNA, 72 h; series mostly up to 12.8 µM. Summed up: as §1
In the next assay the test system is JCK. Described as above. The conditions noted are these: P. falciparum in erythrocytes, SYBR Green DNA, 72 h; series mostly up to 12.8 µM. Summed up: as §1
A further assay deals with PAD. Described as above. The conditions noted are these: P. falciparum in erythrocytes, SYBR Green DNA, 72 h; series mostly up to 12.8 µM. Summed up: as §1
The next assay concerns PC49. The assay is described as above. The settings on record: P. falciparum in erythrocytes, SYBR Green DNA, 72 h; series mostly up to 12.8 µM. Summed up: as §1
[6] abbreviates: measured here: cell count channel max response.
[7] abbreviates: measured here: lipid channel max response.

Chain of Ubiquitin carboxyl-terminal hydrolase 1 (Homo sapiens) (O94782 whole entry, looked up): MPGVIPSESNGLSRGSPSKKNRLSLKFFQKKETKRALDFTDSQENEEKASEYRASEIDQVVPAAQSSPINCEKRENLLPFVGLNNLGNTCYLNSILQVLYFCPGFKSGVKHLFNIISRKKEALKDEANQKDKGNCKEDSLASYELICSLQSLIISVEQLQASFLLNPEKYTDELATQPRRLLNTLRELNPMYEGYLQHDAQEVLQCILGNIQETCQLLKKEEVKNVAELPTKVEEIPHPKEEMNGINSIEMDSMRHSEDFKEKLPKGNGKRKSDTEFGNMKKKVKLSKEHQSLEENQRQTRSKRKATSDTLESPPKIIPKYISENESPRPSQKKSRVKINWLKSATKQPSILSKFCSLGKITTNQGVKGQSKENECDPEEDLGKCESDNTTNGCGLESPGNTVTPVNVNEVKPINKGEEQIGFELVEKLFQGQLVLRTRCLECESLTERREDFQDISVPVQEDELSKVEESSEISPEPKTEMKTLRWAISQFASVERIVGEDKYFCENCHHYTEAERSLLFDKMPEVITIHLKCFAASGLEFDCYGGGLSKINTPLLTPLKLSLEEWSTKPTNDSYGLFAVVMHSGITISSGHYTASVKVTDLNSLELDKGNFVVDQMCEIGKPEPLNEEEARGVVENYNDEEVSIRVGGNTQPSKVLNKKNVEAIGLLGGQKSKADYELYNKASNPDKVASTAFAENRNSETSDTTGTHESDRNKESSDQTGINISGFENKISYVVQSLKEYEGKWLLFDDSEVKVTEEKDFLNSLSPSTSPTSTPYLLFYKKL
Chain of ATP-dependent 6-phosphofructokinase (Trypanosoma brucei brucei) (O15648 whole entry, looked up): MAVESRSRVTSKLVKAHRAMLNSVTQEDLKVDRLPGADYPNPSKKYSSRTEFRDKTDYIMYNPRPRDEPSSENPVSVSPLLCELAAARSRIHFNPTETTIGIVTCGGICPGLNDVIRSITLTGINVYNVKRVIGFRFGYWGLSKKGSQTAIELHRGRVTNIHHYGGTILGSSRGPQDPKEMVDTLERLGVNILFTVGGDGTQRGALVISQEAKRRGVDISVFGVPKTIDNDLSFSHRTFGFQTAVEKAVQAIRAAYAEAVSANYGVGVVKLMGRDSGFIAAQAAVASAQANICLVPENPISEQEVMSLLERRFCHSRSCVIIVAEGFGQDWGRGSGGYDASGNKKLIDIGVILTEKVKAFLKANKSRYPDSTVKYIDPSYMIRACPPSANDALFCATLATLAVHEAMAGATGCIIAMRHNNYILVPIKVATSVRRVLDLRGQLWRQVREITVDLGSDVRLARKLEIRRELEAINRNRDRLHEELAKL
Chain of Luciferin 4-monooxygenase (Photinus pyralis) (P08659 whole entry, looked up): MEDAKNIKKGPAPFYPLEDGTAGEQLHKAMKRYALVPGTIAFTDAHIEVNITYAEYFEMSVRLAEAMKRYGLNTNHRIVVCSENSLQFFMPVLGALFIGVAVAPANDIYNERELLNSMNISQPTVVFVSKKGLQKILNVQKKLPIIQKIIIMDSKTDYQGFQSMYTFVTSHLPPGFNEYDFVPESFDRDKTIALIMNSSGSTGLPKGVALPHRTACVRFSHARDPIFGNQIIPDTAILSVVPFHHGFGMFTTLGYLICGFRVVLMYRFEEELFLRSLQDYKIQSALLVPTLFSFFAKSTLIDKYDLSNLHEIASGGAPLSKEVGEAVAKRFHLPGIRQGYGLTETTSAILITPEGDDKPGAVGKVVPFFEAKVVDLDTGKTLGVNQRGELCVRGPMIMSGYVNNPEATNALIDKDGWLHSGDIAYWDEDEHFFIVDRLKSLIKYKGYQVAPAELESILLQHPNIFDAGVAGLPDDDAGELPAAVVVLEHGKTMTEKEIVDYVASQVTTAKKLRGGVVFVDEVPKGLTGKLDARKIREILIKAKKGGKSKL

With `COc1cc(C2c3cc4c(cc3C(O[C@@H]3OC5COC(c6cccs6)OC5C(O)C3O)C3COC(=O)C23)OCO4)cc(OC)c1O` (stereo partly specified), the Potency is 5.01 µM (active) in assay [1]; 1.12 µM (active) in assay [5] (parasite line A); 2 µM (active) in [5] (parasite line B); 2 µM (active) in the assay on 3D7; 2.24 µM (active) with C2A; 4.78 µM (active) in the assay on CP201. Also, the Potency with CP211 is 3.38 µM (active); in the assay with CP237, 2.24 µM (active); in the assay on CP252, 1.12 µM (active); in the assay on CP262, 8.49 µM (active); in the assay on CP268, 4.26 µM (active); with CP305 it was 1.69 µM (active). In addition, the Potency is 3.79 µM (active) with CP315; 4.26 µM (active) with CP329; 3.16 µM (active) with HB3; 4.47 µM (active) in the assay on JCK; 2 µM (active) in the assay with PAD; 4.47 µM (active) with PC49. For the same compound, the figures for the max response in assay [1] (setting [6]) and in [1] (setting [7]) were 22.3% and -100%, respectively. Besides, the call in [2] was inactive. Moreover, the Potency result in [3] and in [4] was “inactive” in each case.
Consider `COc1ccc(CC(N)C(=O)NC2C(CO)OC(n3cnc4c(N(C)C)ncnc43)C2O)cc1` (stereo unspecified), for which the activity change, negative = inhibition in [1] is -15.4% (inactive). Moreover, the max response in assay [1] (setting [6]) amounted to 18.9%; in assay [1] (setting [7]), 1.24%. Further, the outcome in assay [2] was inactive. Further, the Potency entry in assay [3] and in assay [4] was “inactive” throughout. Moreover, the Potency in assay [5] (parasite line A) is 0.794 µM (active); in assay [5] (parasite line B), 1 µM (active); in the assay with 3D7, 1 µM (active); with C2A it was 0.891 µM (active); in the assay with CP201, 1.51 µM (active); in the assay with CP211 it was 0.478 µM (active). Also, the Potency with CP237 was 0.891 µM (active); with CP252, 0.794 µM (active); in the assay on CP262 it was 0.675 µM (active); in the assay on CP268, 1.51 µM (active); in the assay on CP305, 1.2 µM (active); in the assay with CP315, 0.849 µM (active). For the same compound, the Potency with CP329 is 1.07 µM (active); in the assay on HB3, 1 µM (active); with JCK, 3.55 µM (active); with PAD, 0.447 µM (active); in the assay on PC49, 2 µM (active).
On to `CC1(C)OC2CC(=O)OC[C@@]23C1CC(=O)[C@]1(C)C3CC[C@@]2(C)C(c3ccoc3)OC(=O)C3O[C@@]321` (stereo partly specified), for which, in [1], the activity change, negative = inhibition was 7.05% (inactive). The max response came out at 20.2% in [1] (setting [6]) and 29.2% in [1] (setting [7]). Moreover, the compound was called inactive in assay [2]. Also, the Potency entry (in assay [3]; in assay [4]; in the assay with 3D7; with C2A; in the assay on CP201; in the assay on CP211) was “inactive” throughout. The Potency entry with CP237, in the assay with CP252, with CP262, in the assay on CP268, with CP305 and with CP315 was “inactive” in each case. The Potency result in the assay with CP329, in the assay with HB3, with JCK, in the assay with PAD and with PC49 was “inactive” in each case. Moreover, the results for the activity, negative = inhibition in assay [5] (parasite line A) and in assay [5] (parasite line B) were -0.282% (inactive) and 13.3% (inactive), respectively.
In the case of `CNC1C(OC2C(O[C@@H]3C(O)C(O)[C@@H](N=C(N)N)C(O)C3N=C(N)N)OC(C)[C@@]2(O)CO)OC(CO)C(O)C1O` (stereo partly specified), the activity change, negative = inhibition in assay [1] was 8.79% (inactive). For the same compound, the max response in assay [1] (setting [6]) was found to be 13.3%; in assay [1] (setting [7]) it was 25.4%. Further, the compound was classed as inactive in [2]. Moreover, the Potency entry (in [3]; in assay [4]; in the assay with 3D7; in the assay with C2A; with CP201; with CP211) was “inactive” throughout. Moreover, the Potency result in the assay on CP237, with CP252, in the assay on CP262, with CP268, with CP305 and in the assay with CP315 was “inactive” in each case. Moreover, the Potency entry with CP329, in the assay with HB3, in the assay with JCK and in the assay on PC49 was “inactive” in each case. Moreover, the activity, negative = inhibition was 9.26% (inactive) in assay [5] (parasite line A) and 13.4% (inactive) in assay [5] (parasite line B).
